# Data reported in ChEMBL document CHEMBL4888484, “Replenishing the malaria drug discovery pipeline: Screening and hit evaluation of the MMV Hit Generation Library 1 (HGL1) against asexual blood stage Plasmodium falciparum ,using a nano luciferase reporter read-out” (2022).
# Out of some 150,000 compounds screened, about 540 (0.36%) showed an effect of 50% or more. This is one part of a sample in which strong results are shown more often than they occur.
# Tested on: Plasmodium falciparum
# Assay: Primary screen in NF54 nanoGlo assay, in single point, at 2uM, 72h; a lower Z score goes with more inhibition
# Format: functional, Erythrocyte
# Details: timepoint 72 hour
SMILES,% Inhibition [%],Z score
CCn1cnc2c(-c3ccccc3)cn(CC(=O)NCc3ccco3)c2c1=O,-9,1.31
COc1ccc(F)cc1S(=O)(=O)N1CCc2ncncc2C1,-3,0.62
Oc1cccc(CN2CCC3(CC2)C[C@H](c2ccccc2)CN(C2CC2)C3)c1,76,-2.68
CC(C)(C)OC(=O)N1CC2CC1C2C(=O)NCC1CCCO1 (configuration not stated),14,-1.67
COc1cc(C)c2[nH]c3c(c(=O)c2c1)CN(CC(=O)Nc1ccc2c(c1)OCO2)CC3,44,-0.61
Oc1ccccc1CCN[C@H]1CCc2ccc(F)cc21,98,-18.88
CN1C(=O)CCC12CCN(S(=O)(=O)Cc1ccc(Cl)cc1F)CC2,-3,0.59
CCC(CC)C(=O)N(Cc1ccc(-c2ccc(Cl)cc2)o1)[C@H]1CCS(=O)(=O)C1,-7,0.86
Cc1cc(NC(=O)c2ccc3ccccc3c2)n(-c2nc3c(c(=O)[nH]2)CCC3)n1,2,-0.26
Cc1noc2ncnc(N3CCCC[C@H]3c3nccs3)c12,-7,0.7
C=CC[C@]1(C(=O)O)CCCN(Cc2c(C)nn(CC)c2C)C1,-6,1
O=C(C1CCC(C2CC2)N1)N1CCC2(CCc3ccccc3C2=O)CC1 (configuration not stated),1,-0.19
CC(C)(C)OC(=O)N1CC2CC1CCC2=O (configuration not stated),-3,0.51
Cc1c2c(=O)n(-c3nc4ccccc4s3)n(CC(=O)Nc3ccc(F)cc3)c2cc(=O)n1CCCN1CCOCC1,-30,3.47
C[n+]1ccccc1/C=C/c1c[nH]c2ccccc12,91,-8.06
COCC(=O)N1CCc2cc3ccc2[C@@H]1c1cccc(c1)OCCCNC(=O)c1cc(ccc1O)O3,-2,0.47
CNC(=O)[C@H](CNC(=O)c1ccc(=O)[nH]n1)Cc1ccc(F)cc1C,-8,1.4
COc1ccc(NC(=O)c2sc3nc(C)c(C(=O)Nc4ccc(C)cc4C)c(-c4ccccc4Cl)c3c2N)cc1,38,-3.76
COc1ccccc1CNC(=O)c1cc(C)nc2c(-c3ccc(C)cc3)cccc12,12,-1.38
NC(=O)Cc1ccc(Cl)cc1Cl,-10,1.37
COCCN1CCC(CN(Cc2ccncc2)Cc2cc(C)c(C)o2)CC1,-30,4.08

SMILES,% Inhibition [%],Z score
Cc1nc(O)cc(CN2CCCCC2)n1,-11,1.95
COc1cccc(-c2nc(C)c(C(=O)NCc3nnc4ccccn34)s2)c1,-3,0.36
CCOc1ccccc1C(=O)N1CCC[C@](c2nnnn2CCC(C)C)(N(C)C)C1,-2,0.29
O=C(NCC1(c2ccccc2Cl)CCOCC1)N1CCOCC1,-4,0.54
CC(C)n1c(=O)c(NCc2cccc(C(F)(F)F)c2)nc2ccncc21,24,-2.33
CN1CCO[C@@H](CNc2ncnc3c2cnn3-c2ccccc2F)C1,-1,0.08
COc1ccc(Br)c(S(=O)(=O)NCC2(C)CCC2)c1,1,-0.23
Cc1noc(C)c1CC(=O)N1CCCCCC1,-23,2.1
O=C(CN1CCC(O)CC1)N1CCC(c2ccccc2)=N1,-5,1.01
CC(C)c1nc(C(=O)N[C@@H](C)C(N)=O)cs1,-9,1.83
Cc1ccccc1N1CCN(C(=O)CC[C@@H]2CN(Cc3ccccn3)CC[C@@H]2N2CCOCC2)CC1,2,-0.27
CN(CC1(CO)CCCC1)C(=O)CN1CCCCC1,-8,1.48
N#Cc1nc2c(S(=O)(=O)c3ccccc3)c(N)n(Cc3ccc(Cl)cc3)c2nc1C#N,-16,2.57
C[C@@H](C(=O)NC(C)(C)c1noc(C(N)=O)n1)c1ccccc1,2,-0.23
O=S1(=O)CCC(CNC2CCc3ccc(F)cc32)C1 (configuration not stated),-8,1.29
Cc1ccc(CNC(=O)CC2CC2)c2cccnc12,-16,2.46
COc1ccc(CC(=N)Nc2cc3cc(OC)c(OC)cc3c(Cc3ccc(OC)c(OC)c3)n2)cc1OC,85,-9.78
CN(C(=O)C(C)(C)Nc1ncc(C(F)(F)F)cc1Cl)c1ccc(Cl)cc1,59,-7.64
COc1cccc(-c2nn(-c3nc(-c4ccccc4)cc(C(F)(F)F)n3)c(-c3cccc(OC)c3)c2Cl)c1,38,-3.81
COc1cccc(C(=O)N2CCN(c3cccnc3)C(=O)C2)c1OC,9,-1.08
O=C(Nc1[nH]c(=O)ncc1F)c1coc(-c2ccccc2)n1,80,-14.59

SMILES,% Inhibition [%],Z score
CC(C)c1ccc2ncnc(N[C@H]3CCc4[nH]cnc4C3)c2c1,96,-17.94
CN(C)c1cncc(-c2cc(O)cc(CC[C@H]3CCCCN3)c2)n1,-2,0.33
CN1C(=O)c2ccccc2O[C@H]2CN(Cc3cc(-c4ccccc4)no3)C[C@H]21,4,-0.65
CC[C@@](C)(CNC(=O)COCc1cccc(OC)c1)N1CCOCC1,-4,0.5
Cc1ccc(N2COc3cc4c(cc3C2)OCO4)cc1C,-10,1.51
CC1CC(NCCc2cc(F)cc3c2OCOC3)CN1C1CC1 (configuration not stated),-5,0.45
O=C(NCCOc1ccccc1)NCCOc1ccccc1,1,-0.22
O=C(c1cncc(N2CCOCC2)c1)N1CCn2c1nc1ccccc12,-9,1.5
O=C1NCCCOc2cccc(c2)[C@H]2c3ccc(cc3CCN2C(=O)CCN2CCOCC2)Oc2ccc(O)c1c2,39,-8.79
Cc1n[nH]nc1-c1nc(-c2ccncc2)nn1[C@H]1CCS(=O)(=O)C1,-6,0.87
CCN(CC)c1ccc(CNC(=O)[C@H](C)c2c(C)noc2C)cc1F,-12,1.74
CCCCN1C(=O)[C@](NS(=O)(=O)c2ccc(NC(C)=O)cc2)(C(F)(F)F)C(C(C)=O)=C1C,-7,0.92
CN1CC2(CCN(Cc3ccccc3OCCc3ccccc3)CC2)CC1=O,0,-0.02
Fc1ccc(Cc2nnc3n2CCCC3)cc1,3,-0.52
COc1ccc(C(=O)C[n+]2nc(CNc3ccc(Br)cc3)n3c2CCCCC3)cc1,78,-12.51
CCn1c(N2CCC[C@H](C(=O)NCc3cccc(Cl)c3)C2)cc(=O)n(C)c1=O,-20,3.09
CC(C)n1ccnc1CN1CCC[C@@](O)(CNC(=O)N2CCCCC2)CC1,-5,0.65
CCc1noc(-c2cccnc2-n2cnc(C(=O)NCc3ccccc3F)c2)n1,35,-3.92
CC(C)c1cc(=O)[nH]c(-n2nc(C3CC3)cc2NC(=O)Cc2ccc(Cl)cc2)n1,74,-12.5
COc1c[nH]c(C(=O)NC2CCCC2)cc1=O,-5,0.85
CCc1cc2c(N3CC(c4ncc(C5CC5)cn4)C3)ncnc2s1,0,-0.06

SMILES,% Inhibition [%],Z score
O=C(Nc1cccc(CNc2ncccn2)c1)c1ccco1,-4,0.39
C[C@@H](C(=O)N(C)CC1(CO)CCCC1)N1CCN(C)CC1,-13,1.47
COc1ccc(CCn2c(N)c(-c3nc4ccccc4s3)c3nc(C#N)c(C#N)nc32)cc1OC,-5,0.86
Cc1ccc(-c2cn[nH]c2[C@H]2CCCN(C(=O)C(C)(C)O)C2)cc1,-14,2.64
O=S(=O)(c1ccc(F)c(Cl)c1)N1CC[C@H](Oc2ccncc2Cl)C1,72,-13.57
C[C@H]1[C@@H]2[C@@H](O)C([C@H](C)C(=O)NC3CCCCC3)CC[C@@]2(C)CC[C@@H]1NC(=O)CC(C)(C)C (some centres not stated),69,-5.14
O=C(Cn1cnc(-c2nc(-c3ccccc3)cs2)c1)Nc1ccc(F)cc1,-8,0.99
O=C(NCCN1CCC(CO)CC1)N1CC(Oc2ccccc2F)C1,-17,1.55
Nc1c(S(=O)(=O)c2ccc(Cl)cc2)c2nc3ccccc3nc2n1Cc1ccc(F)cc1,-2,0.21
COc1ccccc1Oc1cn[nH]c1-c1ccc(OCc2ccccc2C)cc1O,-7,0.65
CN1CCC[C@@H]1CCNC1CCN(c2ccc3c(c2)CCC3)CC1,21,-2.96
CC(C)CCn1ccc(NC2CCN(C)CC2)n1,-15,1.91
CCOc1ccc2nc(CN(C)[C@@H]3CCCC[C@@H]3O)ccc2c1,-18,1.9
C[C@@H](C1CC1)N(C1CC1)S(=O)(=O)c1cccc2c1N=S=N2,38,-0.53
COCCNC(=O)CCc1cn(-c2ccccc2)nc1-c1ccc2c(c1)OCO2,-10,1.35
Cc1nccn1C[C@H]1CCCN(C(=O)Cn2cccn2)C1,-3,0.6
Cc1ccc(C(=O)C[n+]2cc(-c3ccc(-c4ccccc4)cc3)n(C)c2N)cc1,42,-0.38
CC(C)Cn1c(CC2(CC(=O)NC3CCOCC3)CCCC2)nc2cccnc21,-12,1.81
